# Hit rate of the full screen: of about 3,200 compounds, about 110 (3.4%) showed an effect of 50% or more. This excerpt belongs to a sample that is enriched for strong results.
# System: T1, V. cholerae SAD30
# T1 construct: SAD30
# Design: species or system S. aureus MSSA476 (TSB) or V. cholerae SAD30 (LB); 384-well bacterial growth screen at 25 uM, OD600 relative to DMSO control
# Settings: relative growth, OD600, LB; 25 µM; inhibitor
row,SMILES,% of control remaining
1,"CC(Cl)C(=O)Nc1ccc(F)c(F)c1F (centres unmarked) [4-O08, 2-chloro-N-(2,3,4-trifluorophenyl)propanamide]",95.579%
2,"CCC(=O)Nc1ccc(C(=O)CCl)cc1 [10-C03, N-[4-(2-chloroacetyl)phenyl]propanamide]",111.903%
3,"Cc1cc(C(=O)C(C)Cl)c(C)n1Cc1ccco1 (centres unmarked) [10-E06, 2-chloro-1-{1-[(furan-2-yl)methyl]-2,5-dimethyl-1H-pyrrol-3-yl}propan-1-one]",94.9153%
4,"C=CC(=O)N(Cc1ccc(Cl)cc1Cl)CC1CCC(O)C1 (centres unmarked) [1-B04, N-[(2,4-dichlorophenyl)methyl]-N-[(3-hydroxycyclopentyl)methyl]prop-2-enamide]",107.949%
5,"CC(Cl)C(=O)Nc1ccc2c(c1)CCC2 (centres unmarked) [5-C19, 2-chloro-N-(2,3-dihydro-1H-inden-5-yl)propanamide]",86.9181%
6,"C=CC(=O)NCCC(=O)N1CCCN(c2cccnn2)CC1 [2-P16, N-{3-oxo-3-[4-(pyridazin-3-yl)-1,4-diazepan-1-yl]propyl}prop-2-enamide]",95.7541%
7,"Cc1ccc(S(=O)(=O)NC2CN(C(=O)CCl)C2)cc1 [5-E07, N-[1-(2-chloroacetyl)azetidin-3-yl]-4-methylbenzene-1-sulfonamide]",95.6604%
8,"C=CC(=O)NCCn1nc(C)cc1C [3-M13, N-[2-(3,5-dimethyl-1H-pyrazol-1-yl)ethyl]prop-2-enamide]",97.7357%
9,"CCCn1c(C)cc(C=C(C#N)C(=O)N2CCC2)c1C [8-L08, 2-(azetidine-1-carbonyl)-3-(2,5-dimethyl-1-propyl-1H-pyrrol-3-yl)prop-2-enenitrile]",60.707%
10,"O=C(CCl)NCCc1cccc(Cl)c1 [5-O05, 2-chloro-N-[2-(3-chlorophenyl)ethyl]acetamide]",115.33%
11,"COc1ccc(CCN2C(=O)C=CC2=O)cc1OC [10-H07, 1-[2-(3,4-dimethoxyphenyl)ethyl]-2,5-dihydro-1H-pyrrole-2,5-dione]",98.344%
12,"COc1ccc(C2=NN(C(=O)CCl)C(c3ccc(F)cc3)C2)cc1 (stereo not drawn) [4-M20, 2-chloro-1-[5-(4-fluorophenyl)-3-(4-methoxyphenyl)-4,5-dihydro-1H-pyrazol-1-yl]ethan-1-one]",100.927%
13,"N#CC(=Cc1ccc(O)cc1)C(=O)NCCc1c(F)cccc1F [9-I16, 2-cyano-N-[2-(2,6-difluorophenyl)ethyl]-3-(4-hydroxyphenyl)prop-2-enamide]",83.8205%
14,"Cc1ccc(C=C(C#N)C(=O)Nc2ccccc2C)cc1 [8-G16, 2-cyano-N-(2-methylphenyl)-3-(4-methylphenyl)prop-2-enamide]",72.8076%
15,"O=C1CCc2cc(C(=O)CCl)ccc2N1 [10-M03, 6-(2-chloroacetyl)-1,2,3,4-tetrahydroquinolin-2-one]",23.534%
16,"O=C(CCl)c1ccoc1 [10-O09, 2-chloro-1-(furan-3-yl)ethan-1-one]",123.281%

row,SMILES,% of control remaining
1,"C=CC(=O)NCC1CNC(=O)c2ccccc21 (stereo not drawn) [2-F17, N-[(1-oxo-1,2,3,4-tetrahydroisoquinolin-4-yl)methyl]prop-2-enamide]",90.0415%
2,"O=C(CCl)Cc1cccc(F)c1F [10-K17, 1-chloro-3-(2,3-difluorophenyl)propan-2-one]",0.1559%
3,"CC(=O)NCCc1ccc(C(=O)CCl)cc1 [10-N03, N-{2-[4-(2-chloroacetyl)phenyl]ethyl}acetamide]",115.8%
4,"COc1cc(OC)c(C(=O)CCl)c(OC)c1 [10-L04, 2-chloro-1-(2,4,6-trimethoxyphenyl)ethan-1-one]",98.344%
5,"COCCn1c(C)cc(C(=O)CCl)c1C [10-D13, 2-chloro-1-[1-(2-methoxyethyl)-2,5-dimethyl-1H-pyrrol-3-yl]ethan-1-one]",99.9026%
6,"COc1cccc(NC(=O)C(C)Cl)c1 (centres unmarked) [6-I03, 2-chloro-N-(3-methoxyphenyl)propanamide]",100.863%
7,"O=C(CCl)Cc1ccc(F)cc1 [10-G15, 1-chloro-3-(4-fluorophenyl)propan-2-one]",95.6945%
8,"CC(Cl)C(=O)NCCc1nc2cc(F)ccc2s1 (stereo not drawn) [7-P11, 2-chloro-N-[2-(5-fluoro-1,3-benzothiazol-2-yl)ethyl]propanamide]",81.4142%
9,"Cc1cc(C(=O)CCl)c(C)n1-c1cccc(Cl)c1 [10-N18, 2-chloro-1-[1-(3-chlorophenyl)-2,5-dimethyl-1H-pyrrol-3-yl]ethan-1-one]",92.4216%
10,"O=C(CCl)c1cc(Cl)sc1Cl [10-D16, 2-chloro-1-(2,5-dichlorothiophen-3-yl)ethan-1-one]",21.5079%
11,"NC(=O)CCc1ccc(C(=O)CCl)cc1 [10-I03, 3-[4-(2-chloroacetyl)phenyl]propanamide]",70.7578%
12,"COc1ccccc1CN1C(=O)C=CC1=O [10-P21, 1-[(2-methoxyphenyl)methyl]-2,5-dihydro-1H-pyrrole-2,5-dione]",42.8599%
13,"CCc1cccc(CC)c1NC(=O)CCl [4-F10, 2-chloro-N-(2,6-diethylphenyl)acetamide]",103.86%
14,"COCCNC(=O)C(C#N)=Cc1sccc1C [9-M17, 2-cyano-N-(2-methoxyethyl)-3-(3-methylthiophen-2-yl)prop-2-enamide]",85.9959%
15,"CC(Cl)C(=O)Nc1ccc(SC(F)F)cc1 (centres unmarked) [4-L09, 2-chloro-N-{4-[(difluoromethyl)sulfanyl]phenyl}propanamide]",88.1604%
16,"CC(Cl)C(=O)N1CCc2ncccc2C1 (stereo not drawn) [7-I19, 2-chloro-1-(5,6,7,8-tetrahydro-1,6-naphthyridin-6-yl)propan-1-one]",77.5814%

# Source: article PMC11995724, “Antibiotic target discovery by integrated phenotypic and activity-based profiling of electrophilic fragments” (Cell chemical biology, 2025)
